HCV inh = HCV inhibition; Potency, µM (top dose mostly 41.8 µM), without a hit: top-dose activity change, negative = inhibition, usual class: inhibitors; Huh7.5.1 HCVcc-Cre infection, luciferase reporter, 44 h; actives 3.4% (n = 340,000); active means well fitted inhibition curve with a large enough effect; inconclusive means small, poorly fitted or top-dose-only effect, or another doubt; inactive means no such curve, though single readings can be large or run the other way; further: potency means the concentration at half of the fitted maximal effect
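Luciferase read-out (15 sec integration) after a 15 min room-temperature substrate step quantifies HCVcc-Cre infection. Cells, 1,000 per well, had compound added 4 h post-plating, then virus at ~0.5 moi, and were cultured 44 h.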
Vaccinia Venus = vaccinia inhibition (Venus reporter); Potency, µM (highest dose often 36.5 µM), without a hit: at the highest dose activity change, negative = inhibition, usual class: inhibitors; Vaccinia virus Venus reporter expression, fluorescence; AID 720580; actives 0.46% (n = 330,000); calls by dose curve; tested in A549 cells; further: potency means the concentration at half of the fitted maximal effect; nearly all actives have a fitted effect of over 30% in size
HCMV antiviral = inhibitors of human cytomegalovirus; HFF cells, HCMV-luciferase reporter, 72 h; active compounds read low; AID 1259415; actives 4.5% (n = 410,000); activity change, negative = inhibition, % at 57.5 µM; in the data active means activity change below about -60%; inconclusive means no clear call, values can overlap the other calls; inactive means above about -39%
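Cell-based, HFFs, 1000 cells/well, 16 h 37C; cpds in DMSO + HCMV-luc, MOI 1 PFU/cell; 72 h 37C; OneGlo luminescence after 5 min RT; norm. to buffer vs Salinomycin 10uM.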
MARV entry inh = Marburg virus entry inhibition | Marburg virus pseudotyped entry inhibition, cell reporter | Potency, µM (doses to about 37.8 µM), without a hit: at the top dose activity change, negative = inhibition, usual class: inhibitors | actives 1.8% (n = 300,000) | AID 540276; calls by dose curve; tested in HEK293 cells; further: potency means the concentration at half of the fitted maximal effect
Lassa entry inh = Lassa virus entry inhibition; actives 1.2% (n = 300,000); Lassa virus pseudotype entry inhibition, cell reporter; Potency, µM (top dose mostly 37.9 µM), inactives show top-dose activity change, negative = inhibition, most hits filed as inhibitors; calls by dose curve; tested in HEK293 cells; further: potency means the concentration at half of the fitted maximal effect; nearly all actives have a fitted effect of over 50% in size
Vaccinia mCherry = vaccinia inhibition (mCherry reporter) | Vaccinia virus mCherry reporter infection, fluorescence | Potency, µM (doses to about 36.5 µM), without a hit: top-dose activity change, negative = inhibition, most hits filed as inhibitors | actives 0.63% (n = 310,000) | AID 720579; calls by dose curve; tested in A549 cells; further: potency means the concentration at half of the fitted maximal effect; nearly all actives have a fitted effect of over 35% in size
Numbers without * were called inactive; i = inactive; ? = inconclusive; . = not tested or not shown; ! = not confirmed by another sample; [ ] = another dose, or the depositor's remark. Only some compounds are listed: those with a hit (about 7.8% of all), similar ones and a draw of the others. On the % scale 0 is the no-effect control and ±100 the full control effect.

SMILES	HCV inh	Vaccinia Venus	HCMV antiviral	MARV entry inh	Lassa entry inh	Vaccinia mCherry
CC(=O)Nc1ccc(NC(=O)Cn2c(CC(=O)N3CCCC3)nc3ccccc32)cc1	7%	.	-88*	16%	-10%	.
CN(Cc1cccc(C(F)(F)F)c1)C(=O)C1CCC(=O)N(CC2CCCCC2)C1 (stereo not drawn)	-10%	.	-20	.	.	.
CCn1c(C(=O)N2CCC(C(=O)NCCc3ccc(C)cc3)CC2)cc2sccc21	.	1%	.	1%[46.1 µM]	.	-9%
Cc1nc(NC(=O)/C=C/c2ccccc2)sc1C(=O)Nc1ccc(Cl)cc1	-27%	.	-23	?	1%	.
Cc1ccc(C(=O)NNC(=O)c2cccc(S(=O)(=O)N3CCOCC3)c2)cc1	15%	.	2	.	.	.
Fc1ccc(CNc2nc3c(-c4ccc(F)cc4)nnn3c3ccccc23)cc1	.	-1%	35	21%[46.1 µM]	10%[46.1 µM]	2%
O=C(Cc1ccccc1)N/N=C/c1ccccc1F	5%	.	.	.	.	.
COc1ccccc1-c1nnc(NC(=O)c2ccc(S(=O)(=O)N(C)C)cc2)o1	-25%	?	0	-27%	-10%	-25%
Nn1cnnc1N/N=C/c1cc(Br)cc(Br)c1O	?	?	?	?	?	8.9µM*
Cc1cc(Cl)n2c(nc3cc(F)c(F)cc32)c1C#N	?	-23%	-99*	13µM*	?	?
O=C(NCc1nnc2n1CCN(Cc1cccc(C(F)(F)F)c1)CC2)c1ccncc1	.	-7%	.	.	.	-10%
CC(C)(C)c1ccc(Oc2nc3ccccn3c(=O)c2/C=C(\C#N)c2nc3ccccc3[nH]2)cc1	.	2%	16	?	?	-14%
Cc1ccc(C)c(N(C(=O)Cn2nnc3ccccc32)C(C(=O)NC(C)(C)C)c2ccsc2)c1 (stereo not drawn)	?	-3%	-78*	2%	-2%	-9%
CC(=O)Nc1ccc(NS(=O)(=O)c2cc(-c3cnc(C4CC4)o3)ccc2C)cc1	-19%	.	14	.	.	.
CCC[C@H](CCC(=O)Nc1ccc(C(=O)OCC)cc1)C(=O)O	.	.	.	-6%	.	.
COC(=O)N[C@@H](c1cccc(C)c1)C(C(C)=O)C(=O)OC (stereo partly drawn)	.	.	.	-1%[14.2 µM]	.	.
CCN1CCN(c2cc(C)c3cc(NC(=S)N4CCCC(C)C4)ccc3n2)CC1 (stereo not drawn)	?	-11%	-71*	7.9µM*	?	?
NC(=O)c1cnn2c(-c3ccc(Cl)cc3Cl)ccnc12	-3%	-7%	.	7%[46.1 µM]	?	i
COc1ccc(S(=O)(=O)N2CCCC(C(=O)NCc3ccncc3)C2)cc1Cl (stereo not drawn)	-25%	-12%	-66*	-5%	16%	-9%
Cc1ccc(-c2c(CN3CCN(c4cccc(C)c4)C(C)C3)csc2C)cc1 (stereo not drawn)	.	-5%	-32	.	-1%[46.1 µM]	-8%
O=C(O)c1ccccc1C(=O)Nc1ccc(-c2csc(-c3ccccc3)n2)cc1	?	-24%	-10	?	2%	-8%
Cc1nc(N/N=C/c2ccccn2)sc1C	?	?	-98*	1.3µM*	1.8µM*	?
Cc1c(C(=O)NCC2CCCN(C)C2)cnn1-c1ncc2c(n1)-c1ccccc1CCC2 (stereo not drawn)	.	-12%	.	.	.	-15%
COc1ccc(-c2nn3ncccc3c2-c2ccnc(Nc3ccc4c(c3)OCCO4)n2)cc1	.	.	.	.	16µM*	.
O=[N+]([O-])c1c(Nc2ccccn2)cc(Cl)c2nonc12	?	-31%	-105*	1%[46.1 µM]	?	-25%
SMILES	HCV inh	Vaccinia Venus	HCMV antiviral	MARV entry inh	Lassa entry inh	Vaccinia mCherry
CCOc1ccc2nc(N/C(N)=N/C(=S)Nc3ccc(C)c(C)c3)nc(C)c2c1	-19%	-9%	-31	9%	-1%	-23%
CC1Cc2cc(S(=O)(=O)N3CCC(C(=O)N(C)Cc4ccccc4)CC3)ccc2N1C(=O)C1CC1 (stereo not drawn)	5.6µM*	.	-25	.	.	.
Cc1ccc(SCc2nc(N)nc(Nc3ccccc3C)n2)cc1C	13µM*	-28%	-101*	.	.	-7%
O=C(CCCN1C(=O)/C(=C\c2cccs2)SC1=S)Nc1ccccc1O	.	-29%	-93*	.	.	-15%
CCOC(CNCc1cc(C)c2[nH]c3ccccc3c2c1C)OCC	1.8µM*	?	?	?	?	?
COc1cccc(-n2cc(C(=O)Oc3ccc(F)cc3)c3ccccc3c2=O)c1	.	-15%	-30	.	?	-9%
CCCCn1c(=O)[nH]c(=O)c2c1nc(-c1ccc(OCCC)c(OCC)c1)n2CCOC	25µM*	-10%	-28	-1%[46.1 µM]	?	i
C=CCOC(=O)/C(=C\c1ccccc1)NC(=O)c1ccc(C)cc1	-7%	-12%	-67*	.	.	-10%
CCOC(=O)c1c(NC(=O)COc2cccc3c2CCN(CC)C3=O)sc2c1CCC2	10%	2%	-80*	?	-14%	0%
CCO[C@@H]1OC(C(=O)NCc2nc3ccccc3[nH]2)=C[C@H](C)[C@H]1CCCO	-17%	-13%	-40	.	.	-2%
CCCCn1c(SCC(=O)Nc2cccc(OC)c2)nc2ccc(N3CCOCC3)cc2c1=O	8.9µM*!	.	-20	?	7%	.
CCN(CCCNC(=O)Cn1ncc2c(=O)oc3ccccc3c21)c1cccc(C)c1	13µM*	?	-25	4%	.	?
O=C(Nc1ccc(F)cc1)c1cccnc1Oc1ccccc1	31%	0%	40	8%	-11%	-3%
COc1ccc2c3c(ccc2c1)C(=O)/C(=C/O)CC3	-32%	-3%	10	-15%	?	-22%
O=C1NC(c2ccccn2)Nc2sc3c(c21)CCC3 (stereo not drawn)	3%	-19%	-103*	11%	2%	-4%
CCN(Cc1ccccc1)C(=O)C1CCN(S(=O)(=O)c2ccc3c(c2)CCCN3C(C)=O)CC1	.	-13%	-39	.	3%[46.1 µM]	-9%
COc1ccc(NC(=O)c2c(NC(=O)COc3ccc(Cl)cc3)sc3c2CCCCC3)cc1	.	-18%	30	.	-19%[46.1 µM]	-21%
Cc1noc(C)c1COc1ccc(C(=O)Nc2nnc(CC(C)C)s2)cc1	?	.	-62*	.	.	.
COc1ccc(OC)c(NC(=O)N2CC(C)Oc3ccc(C)cc32)c1 (stereo not drawn)	.	-12%	4	.	-28%[46.1 µM]	-9%
Fc1ccc(CCNC(=S)Nc2ccc(F)c(Cl)c2)cc1	?	?	-66*	4%[46.1 µM]	?	?
CNc1sc(C(=O)c2ccccc2F)c(N)c1-c1nc2ccccc2s1	13µM*	.	33	-27%	-1%	.
S=c1[nH]nc(COc2ccccc2)n1/N=C/c1c(Cl)cccc1Cl	8%	.	-103*	.	.	.
O=C(c1ccc(Cn2c(=O)[nH]c3ccccc3c2=O)cc1)N1CCN(c2ccc(Cl)cc2)CC1	11µM*	.	?	?	-18%	.
CC(C)(C)S(=O)N1Cc2cc(C(=O)N3CCc4ccccc4C3)nc(-c3cccc(-c4ccncc4)c3)c2[C@H]1CCO (stereo partly drawn)	.	-4%	4	.	.	22%
C#CCN(C[C@H]1[C@H](OC(=O)NCC2CCCCC2)[C@H](OC(=O)NCC2CCCCC2)C[C@@H](C(=O)OC)[C@H]1C(=O)OC)S(=O)(=O)c1ccc(C)cc1	.	?	-8	.	.	-15%
Cc1cc(NC(=O)c2ccccc2Cl)ccc1NC(=O)c1ccccc1Cl	?	.	93	.	.	.

Screening data (PubChem BioAssay)
